# Experimental data as given in PubChem BioAssay AID588742 (Southern Research Specialized Biocontainment Screening …, 2011).
# In all, about 1,800 compounds went through this assay and about 410 (23%) were called active. The rule behind the calls is not given here. Only a sample is shown. Results with a measured potency or affinity are listed apart.
# Assay: viability of Vero cells under compound – cytotoxicity control for flavivirus capping enzyme inhibitors (AID 588742)
# Conditions: cytotoxicity counter-screen; series mostly up to 40 µM; viability: at the top concentration
row,Compound,viability
1,COc1c(OC(C)=O)ccc(/C=N\NC(=O)c2ccc(Br)cc2)c1[N+](=O)[O-],92.1% (inactive)
2,O=C(O/N=C1\CCCCC1c1ccc([N+](=O)[O-])cc1[N+](=O)[O-])c1c(F)cccc1F (stereo not given),98.9% (inactive)
3,O=C(O)c1cc(/C=C/C(=O)c2cc(F)ccc2O)c2c(c1)COCO2,95% (inactive)
4,Cc1cc(S(=O)(=O)ON2C(=O)c3ccccc3C2=O)ccc1F,105% (inactive)
5,Cc1cc(N2C(=O)C(O)=C(C(=O)c3ccco3)C2c2cccc(Oc3ccccc3)c2)no1 (stereo not given),95.3% (inactive)
6,CCCCC1=CC2=CC(=O)C(C)(OC(=O)CC)C(=O)C2=CN1Cc1ccc(OC)cc1 (stereo not given),101% (inactive)
7,O=C1C=CC2=C3c4cc(O)c(O)cc4CC3(O)COC2=C1O (stereo not given),93.7% (inactive)
8,CCOC(=O)C1(C)/C(=N/Nc2cccc(Cl)c2)C(=O)C(=O)N1c1ccccc1 (stereo not given),99.2% (inactive)
9,N=C1/C(=C\c2ccc(OC(=O)c3ccc(F)cc3)cc2)C(=O)N=C2SC(N3CCOCC3)=NN12,85.6% (inactive)
10,O=C(N/N=C/C(Cl)=C/c1ccc([N+](=O)[O-])cc1)C(=O)Nc1ccccc1C(=O)O,90.8% (inactive)
11,O=C(CCN1C(=O)/C(=C/c2ccccc2Cl)SC1=S)Nc1ccccc1C(=O)O,103% (inactive)
12,O=C(O)CCCCCN1C(=O)C(O)=C(C(=O)/C=C/c2ccccc2)C1c1ccccc1[N+](=O)[O-] (stereo not given),103% (inactive)
13,Oc1cc(-n2cccn2)c(O)cc1-n1cccn1,106% (inactive)
14,CC(=O)Nc1ccc(NC(=O)CC2Nc3cccc4cccc(c34)NC2=O)cc1 (stereo not given),92.3% (inactive)
15,COc1ccc(C2C=C(c3ccc(F)cc3)NC(=S)N2)cc1OC (stereo not given),95.2% (inactive)
16,COC(=O)CCC(=O)OC1(C)C(=O)C2=CN(c3ccccc3)C(c3ccc(OC)cc3)=CC2=C(Br)C1=O (stereo not given),111% (inactive)
17,O=c1[nH]c(/C=C/c2ccc(Cl)cc2Cl)c([N+](=O)[O-])c(=O)[nH]1,105% (inactive)
18,CC1CCc2c(sc(N)c2C(N)=O)C1 (stereo not given),100% (inactive)
19,O=C1C=C(Nc2ccccc2C(=O)O)c2ccccc2C1=O,93.8% (inactive)
20,CCC(C)c1ccc(NC(=O)Nc2cccnc2)cc1 (stereo not given),92.2% (inactive)
21,CCOc1ccc(Nc2ccc(N)c(S(=O)(=O)O)c2)cc1,104% (inactive)
22,O=c1cccccc1NCc1ccccc1,104% (inactive)
23,NC(=S)NNc1cccc2cccnc12,86.7% (inactive)
24,CN(C(=S)Nc1cccnc1)c1ccc(O)cc1,108% (inactive)
25,Oc1ccc(NCc2ccc(OCc3ccccc3)cc2)cc1,102% (inactive)

row,Compound,viability
1,C#CCOc1c(/C=C\c2nc(O)c([N+](=O)[O-])c(=O)[nH]2)cc(Br)cc1OC,99.6% (inactive)
2,COC(=O)c1ccc(NC(=O)CCc2nnc3ccc(NCc4ccco4)nn23)cc1,88.7% (inactive)
3,COc1ccc(OC)c(/C=C/c2c([N+](=O)[O-])c(=O)n(C)c(=O)n2C)c1,100% (inactive)
4,CC1(OC(=O)CCc2ccccc2)C(=O)C=C2C=C(c3ccc(C#N)cc3)N(C3CCCC3)C=C2C1=O (stereo not given),107% (inactive)
5,O=C1/C(=C\c2ccc(-c3ccccc3[N+](=O)[O-])o2)C(c2ccccc2)=NN1c1ccccc1,86.9% (inactive)
6,CCn1c(CSc2nnc3ccccn23)nc2cc(C(=O)O)ccc21,97.8% (inactive)
7,O=C(O)C1=CC[C@@H](c2ccc(Cl)cc2)N(S(=O)(=O)c2ccc(Cl)cc2)[C@H]1c1cccc(Cl)c1,87.2% (inactive)
8,Cc1ccc(C)c(S(=O)(=O)ON2C(=O)c3ccccc3C2=O)c1,109% (inactive)
9,Cc1ccc(Nc2ccc(N)cc2S(=O)(=O)O)cc1,85% (inactive)
10,COc1ccccc1CNC(=S)Nc1ccc(S(N)(=O)=O)cc1,92.7% (inactive)
11,CCOC(=O)c1c(-c2cccc(C)c2)csc1NC(=O)C1CC=CCC1C(=O)O (stereo not given),108% (inactive)
12,Cc1ccc(C(=O)Nc2ccccc2C(=O)O)cc1S(=O)(=O)Nc1ccc(Br)cc1,101% (inactive)
13,COC(=O)c1ccc(N2NC(=O)/C(=C/c3ccc(-c4ccc(Cl)c(C(=O)O)c4)o3)C2=O)cc1,93.8% (inactive)
14,CC1(OC(=O)C2CCCC2)C(=O)C=C2C=C(c3ccsc3)N(CCc3ccccn3)C=C2C1=O (stereo not given),97.4% (inactive)
15,CSc1nsc2nc(=O)c(/C=C3\C=Nc4ccccc43)c(N)n12,89.2% (inactive)
16,CC1=NN(Cc2ccccc2)C(=O)C1C(c1ccc(Cl)cc1)C(C#N)C#N (stereo not given),82.8% (inactive)
17,Cc1ccc(NC(=O)c2cccc(C(=O)Nc3ccc(C)cc3C(=O)O)c2)c(C(=O)O)c1,95.8% (inactive)
18,Cc1ccc(F)c(NC(=O)/C(C#N)=C(\O)c2ccc(C(C)(C)C)cc2)c1,94.3% (inactive)
19,Cn1c(=O)c2[nH]c(-c3ccccc3)c(O)c2n(C)c1=O,105% (inactive)
20,O=C(O)c1ccc2c(c1)C(=O)N(c1ccc(/C=C/C(=O)c3ccccc3)cc1)C2=O,110% (inactive)
21,O=C(O)COc1ccc(/C=C/C(=O)c2ccc(C3CCCCC3)cc2)cc1,90.6% (inactive)
22,C#CCOc1c(Br)cc(/C=C2/C(=O)ON=C2C)cc1OC,92.8% (inactive)
23,CC(C(=O)Nc1ccc(O)cc1C(=O)O)N1C(=O)/C(=C\c2cccs2)SC1=S (stereo not given),95.8% (inactive)
24,O=C1CC2CCCN2C=C1I (stereo not given),94.8% (inactive)
25,c1cc2c(cc1CNc1ccc(N3CCOCC3)cc1)OCO2,101% (inactive)

row,Compound,viability
1,Cc1ccc(-c2cc(C(=O)O)c3cc(Br)ccc3n2)o1,92.2% (inactive)
2,Cc1ccnc(NCc2ccccc2O)c1,101% (inactive)
3,O=C1C(Cl)=C(N2CCCC2)C(=O)N1c1ccccc1F,104% (inactive)
4,O=C1C(Cl)=C(N2CCCCC2)C(=O)N1c1ccccc1,94.3% (inactive)
5,Cc1ccc(N2C(=O)C(Cl)=C(N3CCN(C)CC3)C2=O)c(C)c1,102% (inactive)
6,CN1CCN(C2=C(Cl)C(=O)N(c3ccc(Cl)c(Cl)c3)C2=O)CC1,106% (inactive)
7,CCCCNC(=O)c1ccc2nc(-c3ccco3)c(-c3ccco3)nc2c1,96% (inactive)
8,CC1=NN(c2ccc(C)c(C)c2)C(=O)C1C(c1cccc(O)c1)C1C(=O)N(c2ccc(C)c(C)c2)N=C1C (stereo not given),102% (inactive)
9,CCCCC1=CC2=C(c3ccco3)C(=O)C(C)(OC(=O)c3ccc(OC)cc3)C(=O)C2=CN1C(CO)CO (stereo not given),98.4% (inactive)
10,C=CCOc1ccc(C(c2c(O)nc(SC)[nH]c2=O)c2c(O)nc(SC)[nH]c2=O)cc1,107% (inactive)
11,CC(=O)N1c2ccc(S(=O)(=O)N(C)CC(=O)Nc3ccccc3C)cc2CC1C (stereo not given),108% (inactive)
12,O=C(CN1C(=O)/C(=C2/SC(=S)N(CCS(=O)(=O)O)C2=O)c2ccccc21)Nc1cccc(Br)c1,103% (inactive)
13,O=C(O)c1ccccc1NS(=O)(=O)c1ccc(NNC(=S)Nc2ccc(OC(F)F)cc2)c([N+](=O)[O-])c1,86.5% (inactive)
14,C=CCNc1nc(Nc2ccc([N+](=O)[O-])cc2)nc(OC)n1,94% (inactive)
15,O=C(Nc1ccc(Cl)cc1C(=O)O)c1ccc2c(c1)C(=O)N(Cc1ccco1)C2=O,103% (inactive)
16,C#CCOc1ccccc1/C=C1/C(=O)ON=C1C,93.1% (inactive)
17,COc1ccc(-c2csc(NC(=O)c3ccccc3Br)c2C(=O)O)cc1,94.8% (inactive)
18,Cc1ccc(/C=N/NC(=O)c2nnn(-c3nonc3N)c2CSc2ccccc2)s1,101% (inactive)
19,CCC(=O)OC1(C)C(=O)C2=COC(c3ccc(OC)cc3)=CC2=C(Br)C1=O (stereo not given),91.3% (inactive)
20,CCc1ccc(Nc2ccc(C(=O)O)cc2[N+](=O)[O-])cc1,107% (inactive)
21,O=C(Nc1cc(S(=O)(=O)N2CCOCC2)ccc1O)c1ccc2c(c1)S(=O)(=O)c1ccccc1C2=O,95.9% (inactive)
22,O=S(=O)(Nn1c(O)c(C=C2N=c3ccccc3=N2)sc1=S)c1ccccc1,90.8% (inactive)
23,O=C1ON=C(c2ccc([N+](=O)[O-])cc2)/C1=C/c1ccccc1O,103% (inactive)
24,O=C(NCc1ccccc1)c1sc(=S)n2c1[nH]c(=O)c1ccccc12,98.5% (inactive)
25,Nc1scc2c(C(=O)O)nn(-c3ccccc3)c(=O)c12,103% (inactive)

row,Compound,viability
1,CCOC(=O)c1sc(N2C(=O)C(O)=C(C(=O)c3ccco3)C2c2ccc([N+](=O)[O-])cc2)nc1C (stereo not given),97.5% (inactive)
2,Cc1cc(O)c(C(C)C)cc1N=Cc1ccccc1O,91.1% (inactive)
3,O=C1C(Cl)=C(N2CCN(Cc3ccccc3)CC2)C(=O)N1c1ccccc1,96.7% (inactive)
4,CC(=O)Oc1oc(-c2ccccc2)nc1C=Nc1ccccc1,93% (inactive)
5,COc1cc(C(=O)Nc2scc(-c3ccc(Br)cc3)c2C(=O)O)cc(OC)c1OC,92% (inactive)
6,Cc1ccc(SCc2[nH]nc3c2C(c2ccco2)C(C#N)=C(N)O3)cc1 (stereo not given),97% (inactive)
7,Nc1cccc2c1C(=O)N(C(=O)/C=C/c1cccc(F)c1)C2=O,102% (inactive)
8,Cc1cc(O)c(C(C)C)cc1N=Cc1cc([N+](=O)[O-])ccc1O,105% (inactive)
9,O=[N+]([O-])c1ccc(O)c(C=Nc2ccc3c(c2)OCO3)c1,83.4% (inactive)
10,CC[N+]1(CC)CC2CCC(C)(C1)C2(C)C (stereo not given),103% (inactive)
11,CCCn1c(C)cc(-c2csc(N)n2)c1C,93.8% (inactive)
12,O=C(O)c1cccc(Nc2cc(Cl)c3nonc3c2[N+](=O)[O-])c1,99.5% (inactive)
13,O=C(O)c1cc(Nc2cc(Cl)c3nonc3c2[N+](=O)[O-])ccc1O,106% (inactive)
14,O=[N+]([O-])c1ccc(O)c(Nc2c([N+](=O)[O-])ccc3nonc23)c1,90.6% (inactive)
15,O=[N+]([O-])c1c(Nc2ccccc2O)cc(Cl)c2nonc12,85.5% (inactive)
16,O=C(O)c1ccc(Nc2cc(Cl)c3nonc3c2[N+](=O)[O-])cc1,96.6% (inactive)
17,Cc1ccc(/C=N/c2sc3c(c2C#N)CCC3)s1,99.6% (inactive)
18,COc1cc(C2C(C#N)=C(N)N(c3cccnc3)C3=C2C(=O)CCC3)ccc1O (stereo not given),101% (inactive)
19,CCCCCc1c2c(cc(O)c1C(=O)O)OC(=O)c1cc(C(=O)CCCC)c(OC)cc1O2,103% (inactive)
20,COC(=O)Cc1ccc(NC(=S)Nc2ccc(N3CCOCC3)cc2)cc1,103% (inactive)
21,COc1cc(/C=C2/C(=O)NN(c3cccc(C)c3)C2=O)ccc1OC(=O)c1ccco1,99.3% (inactive)
22,CCC(C)NC(=O)c1ccc(N2CCC3(CC2)OCCO3)c([N+](=O)[O-])c1 (stereo not given),95.6% (inactive)
23,CC(C)NC(=O)Cn1cc(S(=O)(=O)N2CCCC2)c(S(=O)(=O)N2CCCC2)c1,96.5% (inactive)
24,CC(=O)Nc1ccc(C2=NNC(=NCC3CCCO3)SC2)cc1 (stereo not given),102% (inactive)
25,O=C(O)CN1C(=O)/C(=C\c2cc(Br)ccc2OCc2ccc([N+](=O)[O-])cc2)SC1=S,96.9% (inactive)
